# According to PMC4336329 (PLoS ONE, 2015):
# Among all 310,000 compounds or so, about 14,000 (4.5%) showed an effect of 50% or more. The effect is printed as a negative number. What follows is part of a selection rich in strong results, with near analogues and random picks from the rest.
# Target: human ether-à-go-go-related gene (hERG) potassium channel (human, UniProt Q12809)
# Assay: primary screen, population patch clamp on CHO cells stably expressing hERG; higher = less effect of the substance
# 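Further: peak tail current of the secondary pulse compared with the same well before compound.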
# Sequence of human ether-à-go-go-related gene (hERG) potassium channel (Q12809 whole entry, looked up): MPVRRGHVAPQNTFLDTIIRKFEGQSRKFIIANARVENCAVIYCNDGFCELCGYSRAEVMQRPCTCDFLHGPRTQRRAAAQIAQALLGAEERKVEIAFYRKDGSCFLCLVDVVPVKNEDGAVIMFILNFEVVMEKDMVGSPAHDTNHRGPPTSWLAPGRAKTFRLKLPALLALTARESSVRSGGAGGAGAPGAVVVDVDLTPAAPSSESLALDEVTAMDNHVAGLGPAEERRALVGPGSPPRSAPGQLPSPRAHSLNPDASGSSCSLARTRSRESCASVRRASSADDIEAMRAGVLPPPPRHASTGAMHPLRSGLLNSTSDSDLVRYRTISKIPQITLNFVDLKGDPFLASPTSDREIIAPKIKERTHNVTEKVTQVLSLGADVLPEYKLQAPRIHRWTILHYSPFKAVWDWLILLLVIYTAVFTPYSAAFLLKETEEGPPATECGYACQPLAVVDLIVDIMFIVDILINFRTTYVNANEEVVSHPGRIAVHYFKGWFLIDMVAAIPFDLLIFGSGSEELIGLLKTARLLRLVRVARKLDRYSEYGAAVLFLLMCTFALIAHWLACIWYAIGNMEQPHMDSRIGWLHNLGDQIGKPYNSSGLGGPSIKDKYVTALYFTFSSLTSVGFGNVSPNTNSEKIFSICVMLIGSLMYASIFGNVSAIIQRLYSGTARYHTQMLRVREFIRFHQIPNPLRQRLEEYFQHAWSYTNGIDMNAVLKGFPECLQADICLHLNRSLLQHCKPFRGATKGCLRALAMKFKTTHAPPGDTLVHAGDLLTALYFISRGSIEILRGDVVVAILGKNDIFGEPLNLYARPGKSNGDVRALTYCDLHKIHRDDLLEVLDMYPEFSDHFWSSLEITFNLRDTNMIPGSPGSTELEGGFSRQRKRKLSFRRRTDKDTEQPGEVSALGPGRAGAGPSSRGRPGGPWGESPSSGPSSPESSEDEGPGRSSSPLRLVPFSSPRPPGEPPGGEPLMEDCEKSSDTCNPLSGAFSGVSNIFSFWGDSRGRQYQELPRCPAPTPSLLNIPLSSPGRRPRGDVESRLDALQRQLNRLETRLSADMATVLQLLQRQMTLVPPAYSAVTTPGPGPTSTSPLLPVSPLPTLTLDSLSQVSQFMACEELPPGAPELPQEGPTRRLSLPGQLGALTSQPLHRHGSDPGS
row,SMILES,"hERG current change (%, negative = inhibition) at 10uM [%]"
1,Cc1ccc(S(=O)(=O)N(CC(=O)Nc2ccccc2C(=O)O)c2ccc(Cl)cc2)cc1,13.6
2,Nc1ccc(-c2nnc(-c3ccc(-c4ccccc4)cc3)o2)cc1,4.31
3,CCCCCN(C(=O)CCC(=O)OCCOc1ccccc1Cl)c1c(N)n(CCCC)c(=O)[nH]c1=O,-41.3
4,COc1cc(CN2CCCC(CCC(=O)NCc3ccc(C)o3)C2)cc2c1OCO2 (stereo not drawn),-59.9
5,COc1ccc(C(=O)/C=C2\Sc3ccccc3N2C)cc1,11.1
6,CN(C)C(=O)c1ccc(NC(=O)c2ccccc2Sc2ccccc2C#N)cc1,1.57
7,CCN(CC(=O)NCc1ccc(Cl)cc1)C(=O)CSc1cccc(C(F)(F)F)c1,-23.3
8,Cc1ccc2cccc(S(=O)(=O)N3CCN(c4cccc(Cl)c4)CC3)c2n1,-2.91
9,O=C(Nc1ccccc1F)c1ccc2c(c1)CCN2S(=O)(=O)c1ccccc1,19.5
10,COc1cnc(-c2ccccn2)nc1N(C)C,-1.39
11,Fc1cccc(Cl)c1CSc1nnc2ccccn12,9.48
12,COc1ccc(NC(=O)CN(C)C(=O)/C=C/c2cn(-c3ccccc3)nc2-c2ccc(C)cc2)cc1,13.8
13,O=C(O)CCC(=O)NCc1ccc(F)cc1,-7.12
14,CCOc1ccc(CNc2ccc(S(N)(=O)=O)cc2)cc1,-6.78
15,Cc1cccc(-n2ccnc2CN2CCC(CO)(Cc3ccccc3)CC2)c1,-50.1
16,O=C(Nc1nncs1)Oc1ccccc1,8.98
17,NS(=O)(=O)c1ccc(CCNC(=O)CNS(=O)(=O)c2cccc(Br)c2)cc1,13.2
18,CC(O)CNCc1ccc(Cl)cc1Cl.Cl (stereo not drawn),12.3
19,COc1ccc(NS(=O)(=O)c2cccc(NC(=O)C3=NN(c4ccccc4)C(=O)CC3)c2)cc1,-35.1
20,CC(=O)NC1CC2CCCC(C1)N2CC(=O)Nc1ccccc1 (stereo not drawn),4.65
21,C=CCn1c(O)c(N=Nc2c(C)n(C)n(-c3ccccc3)c2=O)c(=O)[nH]c1=S,-1.57
22,CC1CCN(C2=NN3C(=N)/C(=C\c4ccc(OC(=O)c5ccco5)cc4)C(=O)N=C3S2)CC1,12.6

row,SMILES,"hERG current change (%, negative = inhibition) at 10uM [%]"
1,COCC(=O)N(C)c1nnc(-c2ccc([N+](=O)[O-])cc2)s1,6.65
2,O=C(O)C(Cc1ccccc1)N1C(=O)/C(=C/c2ccccc2)SC1=S (stereo not drawn),-0.221
3,O=C(c1ccc([N+](=O)[O-])s1)N1CCN(c2ccc(C(F)(F)F)cn2)CC1,-67.5
4,CCc1ccc(C2=NN(CCC(=O)N3CCC4(CC3)OCCO4)C(=O)CC2)cc1,-10.3
5,N#Cc1cnn2c(-c3cccc(C(F)(F)F)c3)ccnc12,-52.8
6,CC[N+]12CCC(CC1)C(C(O)(c1ccccc1)c1ccccc1)C2.[Br-] (stereo not drawn),-5.24
7,CC1=NN(c2ccccc2)C(=O)C1C(=O)c1cc([N+](=O)[O-])cc([N+](=O)[O-])c1 (stereo not drawn),2
8,CC1(C)CC(N2CCC(=O)NC2=S)CC(C)(C)N1,3.04
9,O=c1c2ccccc2nc2n1CCC2,13.6
10,CN(CCOc1ccccc1)C(=O)CCc1c[nH]c2ccccc12.Cl,-0.585
11,CCOC(=O)C1(Cc2cccc(F)c2)CCN(CCCn2cccn2)CC1,-74.6
12,CN(C)Cc1c(C(=O)N/N=C/c2ccncc2)nnn1-c1nonc1N,3.67
13,Cl.Clc1ccccc1CSc1nnc([C@@H]2CCCN2)o1,15.1
14,O=C(Nc1nnc(-c2cccs2)o1)c1cccc(F)c1,11.8
15,CCC(C)n1c(-c2cc(OC)c(OC)c(OC)c2)nc2nc3ccccc3nc21 (stereo not drawn),-50.9
16,O=C(Nc1ncnc2sc3c(c12)CCCC3)c1ccncc1,-14.2
17,COc1ccc(CCNC(=O)c2ccc3c(c2)NC(=O)C(CSCc2cc(C)ccc2C)N3)cc1OC (stereo not drawn),12.2
18,COc1ccc(CCC(=O)N2CCCc3ccccc32)cc1,6.02
19,CCOc1ccc(C(=O)NCC(=O)N2CCN(C/C=C/c3ccccc3)CC2)cc1OCC,-41.7
20,COc1ccc(NC(=O)c2ccc(-c3ccc([N+](=O)[O-])cc3)o2)cc1OC,-64.9
21,Cc1ccc(CNC(=O)c2cccc3c2C(=O)c2ccc(N4CCCCC4)cc2S3(=O)=O)cc1,-6.76
22,CCOc1cccc2sc(N(CCCN(C)C)C(=O)c3ccc(S(=O)(=O)N(C)CC4CCCO4)cc3)nc12.Cl (stereo not drawn),-77.4

row,SMILES,"hERG current change (%, negative = inhibition) at 10uM [%]"
1,O=C(NCCc1cccs1)c1ccc(CS(=O)Cc2ccc(Cl)cc2)o1 (stereo not drawn),-20.4
2,O=C(NCc1cccnc1)c1cccc2c1C(=O)N(C1CCCCC1)C2,-15.3
3,CC(=O)n1cc([C@@H]2C=C(C(=O)N3CCN(Cc4ccc5c(c4)OCO5)CC3)O[C@H](OCCCCO)C2)c2ccccc21,-50.2
4,COc1ccc(C(=O)Nc2ccc(Cl)cn2)cc1S(=O)(=O)N1CCCC1,-48
5,CCOC(=O)N1CCC(N2CC34C=CC(O3)C(C(=O)Nc3ccc(OCC)cc3)C4C2=O)CC1 (stereo not drawn),-18.7
6,CN1CCN(S(=O)(=O)c2cccc(C(=O)Nc3cccc(S(N)(=O)=O)c3)c2)CC1,12.8
7,CN(CC(=O)Nc1ccc(C(N)=O)cc1)CC(=O)Nc1ccccc1Br,11
8,O=S(=O)(Nc1ccncc1)c1cc(Cl)c(Cl)cc1Cl,0.0869
9,Cn1c(=O)c(=O)n(C)c2cc(S(=O)(=O)N3CCN(Cc4ccccc4)CC3)ccc21,-63.4
10,C=CCN1CC(c2nc3ccccc3n2Cc2cccc3ccccc23)CC1=O (stereo not drawn),-24.2
11,COc1ccc(Nc2nc(N3CCCCC3)c3ccccc3n2)cc1,-32.9
12,CCNC(=S)N/N=C/c1c(Cl)cccc1Cl,18.1
13,COC(=O)c1c(NC(=O)/C=C/c2ccco2)sc2c1CCC2,17.6
14,O=C(CN1C(=O)CSC1=O)c1ccccc1,1.83
15,CCCCCCCCCCCCCCCC[n+]1cccc2ccccc21.[I-],-71.2
16,C=CCn1c(O)c(N=NC(=O)CNC(=O)c2ccco2)c2ccccc21,-4.55
17,Cc1ccc(S(=O)(=O)NNC(=O)c2cnn(-c3ccccc3)c2-n2cccc2)cc1,-15
18,COc1ccc(CCn2c(C)nc3c(c(=O)c4ccccc4n3C)c2=O)cc1,-61.4
19,Cc1cc(C)n2cc(CSc3ccc(Br)cc3)nc2n1,-63.8
20,COC(=O)/C(=N\OCc1ccc(C#N)cc1)c1c(C)nn(C)c1C,-29.3
21,O=c1oc(-c2cccs2)nc2sc3c(c12)CCCC3,-1.83
22,COc1ccc(CCNC2CCCCC2)cc1.O=C(O)C(=O)O,-15.9

row,SMILES,"hERG current change (%, negative = inhibition) at 10uM [%]"
1,Cc1cc(C(C)(C)C)cc(C)c1Cn1c2[n+](c3ccc(C(F)(F)F)cc31)CCCCC2.[Cl-],-55.4
2,COC(=O)C1=C(c2ccc(OC(F)(F)F)cc2)C[C@@H]2CC[C@H]1N2C(=O)NCC1CC1,-58.6
3,Cc1cccn2c(=O)c(C=NCc3ccccc3)c(NCCO)nc12,0.417
4,CC1=NN(c2cccc(F)c2)C(=O)/C1=C/c1ccc(N(C)C)cc1,6.38
5,Br.CCCCN1C2=NCCCN2c2ccccc21,-54.5
6,CCC(CC)C(=O)N1CC(=O)Nc2ccc(Br)cc2C1c1ccccc1 (stereo not drawn),-73.5
7,COc1ccc([C@H]2CC(=O)C=C(c3ccnc4ccc(Cl)cc34)C2)cc1,-57.6
8,CN(Cc1cnn(C)c1)C(=O)C1CCC(=O)N(Cc2cccc(F)c2)C1 (stereo not drawn),-49.8
9,O=C(c1ccc(F)cc1)N1C2CCC1CC(O)(c1ccc(F)cc1)C2 (stereo not drawn),-20.6
10,Cc1cc(Br)ccc1NC(=O)CN1CCN(c2ccccn2)CC1,-71.5
11,CCOc1ccc(NC(=O)C2CCCN(c3nc(C)cc(C)n3)C2)cc1 (stereo not drawn),12.4
12,CCOc1ccc(N2C(=O)CC(Cc3ccc(Br)cc3)C2=O)cc1 (stereo not drawn),5.77
13,COCCCNC(=S)Nc1ccc2nc3n(c(=O)c2c1)CCCCC3,7.89
14,O=C1Nc2ccc(C(F)(F)F)cc2N2CCCC12 (stereo not drawn),-1.52
15,Cl.O=C1CC2(CCCC2)CC(=O)N1CCCCN1CCN(c2ncccn2)CC1,-35.9
16,CC(Oc1ccc([N+](=O)[O-])cc1)C(=O)NCC1CCCO1 (stereo not drawn),-7.02
17,Cc1ccc(C(=O)NCCSC2CCCCC2)cc1S(=O)(=O)Nc1ccccc1,-2.9
18,CN(C)CCOCCOc1ccc(Cl)cc1C(C)(C)C.O=C(O)C(=O)O,-37.3
19,OC1(c2cccs2)CN(c2ccccc2)C2=[N+]1CCCC2.[Br-] (stereo not drawn),4.63
20,CN(CC(=O)N1CCc2ccccc21)S(=O)(=O)c1ccc(Cl)cc1,-51.2
21,CC(=O)c1ccc2c(c1)OCCOCCOCCOCCOCCO2,-62.4
